Measurements as given in PubChem BioAssay AID488815 (Broad Institute, 2010).
Results with a measured potency or affinity are listed apart. Inconclusive results are not listed. Calls of active or inactive are those of the source. How the calls were made is not given here.

Molecular target: CAAX prenyl protease 1 (Saccharomyces cerevisiae (strain ATCC 204508 / S288c)) (UniProt P47154)
Assay: Ste24 protease inhibitors, dose response, biochemical, S. cerevisiae, plate reader, cherry-pick (AID 488815)
Conditions: yeast Ste24 protease activity; series mostly up to 10 µM

Sequence of CAAX prenyl protease 1 (Saccharomyces cerevisiae (strain ATCC 204508 / S288c)) (P47154 whole entry, looked up): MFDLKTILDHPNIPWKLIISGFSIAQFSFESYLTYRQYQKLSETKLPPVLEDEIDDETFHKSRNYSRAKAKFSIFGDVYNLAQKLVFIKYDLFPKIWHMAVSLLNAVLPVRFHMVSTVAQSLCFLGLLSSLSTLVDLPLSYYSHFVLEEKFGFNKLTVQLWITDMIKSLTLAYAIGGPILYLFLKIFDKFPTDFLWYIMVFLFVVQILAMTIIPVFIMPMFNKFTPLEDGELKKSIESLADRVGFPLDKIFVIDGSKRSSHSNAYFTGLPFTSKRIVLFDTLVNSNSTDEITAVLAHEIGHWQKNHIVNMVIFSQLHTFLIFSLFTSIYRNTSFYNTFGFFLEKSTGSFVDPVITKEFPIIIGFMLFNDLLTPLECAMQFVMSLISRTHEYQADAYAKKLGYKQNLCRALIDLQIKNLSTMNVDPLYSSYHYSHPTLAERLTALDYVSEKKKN

outcome, inactive:
COc1cc2ccccc2cc1C(=O)N(CCN(C)C)c1nc2ccc(C)cc2s1
COc1cccc(-c2nc(C#N)c(N3CCN(C(=O)c4ccco4)CC3)o2)c1
COc1ccccc1CC(=O)Nc1ccc2c(C)cc(=O)oc2c1
C/C(Cl)=C\Cn1c(O)c(N=NC(N)=S)c2cc(Br)ccc21
CCOc1ccc(N(CC(=O)NC2CC3CCC2C3)S(=O)(=O)c2ccccc2)cc1 (centres undefined)
CCCCOC(=O)Nc1nc(C)c(C(=O)OCC)s1
CC(=O)Nc1ccc(Cl)cc1C1COC(=O)C1=N (centres undefined)
O=C(CN(C1CCCCC1)C1CCCCC1)N1CCc2ccccc2C1
Cc1cc(NC(=O)c2oc3ccccc3c2C)ccc1-n1cnnn1
CC(C)NCC(O)COCCOc1ccc(Br)cc1 (centres undefined)
CN(C(=O)c1ccc2c(c1)SC1=NS(=O)(=O)CCN12)C(c1ccccc1)c1ccccc1
Cn1c(CN2CCOCC2)c(C#N)c2ccccc21
O=C(CCNS(=O)(=O)c1ccc2[nH]c(=O)oc2c1)NCc1ccccc1
CN(C)CCN(C(=O)c1ccc2ccccc2c1)c1nc2ccc(F)cc2s1
CCC1CCCCN1C(=O)NC(=O)c1ccccc1 (centres undefined)
Cc1ccc(NS(=O)(=O)c2ccc(NC(=O)N3CCCCC3)cc2)cc1
Cc1cccc2sc(N(CCN(C)C)C(=O)c3ccc4ccccc4c3)nc12
CCn1cc(/C=C(\NC(=O)c2ccccc2)C(=O)N2CCOCC2)c2ccccc21
COC(C/C=C/[C@@H](O)[C@H](C)OCc1ccccc1)OC
CCSCCOC(=O)C1=C(C)NC(=O)NC1c1ccccc1 (centres undefined)
O=C(Nc1ccc(F)cc1)Oc1ccccc1N1CCOCC1
O=C(O)CCc1nc2cc(C(F)(F)F)ccc2n(Cc2ccccc2)c1=O
COc1ccc(-n2c(SCc3ccc([N+](=O)[O-])cc3)nnc2-c2ccc(C)cc2)cc1
O=C(Nc1ccccc1-c1nc2ccccc2[nH]1)c1ccc(N2C(=O)CCC2=O)cc1
COc1cccc(C(=O)Nc2nnc(SCC(=O)NC3CCCC3)s2)c1
Cc1cc(C)n(Cc2ccc(NC(=O)c3ccc(COc4ccccc4Br)cc3)cc2)n1
O=C1CCN(Cc2ccccc2)CCN1[C@H](CSc1ccccc1)Cc1ccccc1
CC1=C(C(=O)OCc2ccccc2)C(c2ccc(-c3ccccc3)cc2)NC(=O)N1CCCC(=O)O (centres undefined)
CCN1CCN(c2ccc(NC(=O)c3cccc(OCc4ccccc4)c3)cc2)CC1
O=C(CC1(O)C(=O)N(C/C=C/c2ccccc2)c2ccccc21)c1ccccn1 (centres undefined)
O=C(Nc1sc2c(c1C(=O)c1ccc(Cl)cc1)CCCC2)c1cccnc1
COc1ccc(-c2nc3ncccc3o2)cc1NC(=O)c1ccco1
O=C(C(Cc1ccccc1)N1C(=O)c2ccccc2C1=O)N1c2ccccc2CCc2ccccc21 (centres undefined)
O=c1c(-c2ccccc2)c(O)c2ccccc2n1-c1ccccc1
COc1ccccc1-n1c(-c2ccccc2)c[nH]c1=S
CC(C)CNC(=O)COc1cccc(C(=O)NCc2ccccc2)c1
COc1cccc(-c2cc(C(F)(F)F)n3ncc(S(=O)(=O)c4ccccc4)c3n2)c1
O=C(O)CCC(=O)c1ccc(-c2ccccc2)cc1
Cc1nc2c(C)cccn2c(=O)c1NC(=O)COc1ccccc1
